Among all 310,000 compounds or so, about 14,000 (4.5%) showed an effect of 50% or more. The effect is printed as a negative number. This excerpt belongs to a sample that is enriched for strong results.
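Also: peak tail current of the secondary pulse compared with the same well before compound.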

This test deals with human ether-à-go-go-related gene (hERG) potassium channel (human, UniProt Q12809). Description: primary screen, population patch clamp on CHO cells stably expressing hERG; higher = less effect of the substance.
Chain of human ether-à-go-go-related gene (hERG) potassium channel (Q12809 whole entry, looked up): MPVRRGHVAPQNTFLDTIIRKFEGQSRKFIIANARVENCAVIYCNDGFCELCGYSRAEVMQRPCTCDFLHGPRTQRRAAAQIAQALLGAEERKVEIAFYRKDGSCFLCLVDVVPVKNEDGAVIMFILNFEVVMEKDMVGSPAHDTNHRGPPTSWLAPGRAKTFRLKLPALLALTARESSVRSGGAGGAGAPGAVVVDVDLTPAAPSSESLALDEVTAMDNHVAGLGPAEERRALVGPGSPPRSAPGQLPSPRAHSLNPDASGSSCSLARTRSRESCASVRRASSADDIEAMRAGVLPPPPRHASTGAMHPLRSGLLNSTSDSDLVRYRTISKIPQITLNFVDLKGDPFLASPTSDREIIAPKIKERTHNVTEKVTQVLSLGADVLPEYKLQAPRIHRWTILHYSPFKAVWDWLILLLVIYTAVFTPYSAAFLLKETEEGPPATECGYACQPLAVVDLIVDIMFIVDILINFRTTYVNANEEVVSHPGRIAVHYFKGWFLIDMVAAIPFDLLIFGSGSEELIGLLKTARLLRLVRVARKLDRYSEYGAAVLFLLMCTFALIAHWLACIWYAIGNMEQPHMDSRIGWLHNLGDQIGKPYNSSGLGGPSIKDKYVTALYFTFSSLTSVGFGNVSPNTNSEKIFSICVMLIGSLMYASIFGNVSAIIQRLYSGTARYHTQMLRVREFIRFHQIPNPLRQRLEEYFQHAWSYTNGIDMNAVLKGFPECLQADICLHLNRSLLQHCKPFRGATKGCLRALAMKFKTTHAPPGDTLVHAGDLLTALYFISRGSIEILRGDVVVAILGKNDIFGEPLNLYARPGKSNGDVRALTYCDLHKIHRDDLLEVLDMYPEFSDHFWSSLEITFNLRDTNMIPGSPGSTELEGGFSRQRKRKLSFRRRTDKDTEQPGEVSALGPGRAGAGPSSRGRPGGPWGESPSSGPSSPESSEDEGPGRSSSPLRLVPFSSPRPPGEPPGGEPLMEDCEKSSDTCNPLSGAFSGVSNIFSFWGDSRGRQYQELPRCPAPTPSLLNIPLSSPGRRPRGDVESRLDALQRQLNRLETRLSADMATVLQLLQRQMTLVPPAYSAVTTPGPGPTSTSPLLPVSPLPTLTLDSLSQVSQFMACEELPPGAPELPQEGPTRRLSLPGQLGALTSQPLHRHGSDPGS
As to `Cc1ccc(CSC2=NCCN2C(=O)c2ccc([N+](=O)[O-])cc2)cc1`, the “hERG current change (%, negative = inhibition) at 10uM” value is -42.9%.
In the case of `O=C(Nc1ccc2c(c1)OCO2)[C@@H]1CCCN1S(=O)(=O)c1cccc2cccnc12` it was -6.18%.
In the case of `CCCCCCn1c(N2CCN(c3ccccc3)CC2)nc2c1c(=O)[nH]c(=O)n2C` it was -32.6%.
In the case of `Cc1oc(-c2ccc(Cl)cc2)nc1CN1CCC(C(=O)NCc2cccnc2)CC1` it was -65.9%; in that of `COc1ccc(CC2(CO)CCN(C/C=C/c3ccccc3OC)CC2)cc1`, -72.8%; in that of `O=C(CN1N=C(c2ccc(Cl)cc2)CCC1=O)NCc1cccnc1`, -26.4%.
`COc1ccccc1CNC(=O)c1cccs1`: the “hERG current change (%, negative = inhibition) at 10uM” value is reported as 3.82%.
Take `COc1ccc(NC(=O)CN2CCN(c3ccc(Cl)cc3)CC2)c(OC)c1`: the “hERG current change (%, negative = inhibition) at 10uM” value is listed as -12.7%.
On to `COCCNC(=O)CNC(=S)N(CCCN1CCOCC1)Cc1cccs1`, for which the “hERG current change (%, negative = inhibition) at 10uM” value is on record as 14.1%.
In the case of `O=C(CNC(=O)c1ccc([N+](=O)[O-])cc1)c1ccccc1` it was -6.36%; in that of `Cc1ccc(-n2nnnc2SCC(=O)c2c(N)n(C3CC3)c(=O)[nH]c2=O)c(C)c1`, -4.23%.
In the case of `CCCCc1cc(=O)oc2c3c(cc(OCC(=O)NCCCO)c12)OC(C)(C)CC3` it was -18.1%; in that of `CN(C)CCc1nn[nH]n1`, -0.456%; in that of `Cc1ccc(OCCOCCNC(C)C)c(Br)c1.O=C(O)C(=O)O`, -18.3%.
The result for `O=C(Cn1cnc([N+](=O)[O-])n1)N/N=C/c1ccccc1O` reads 14.4%; that for `Cc1ccc(/C=N/NC(=O)c2cc3c(ccc4ccccc43)o2)cc1[N+](=O)[O-]`, 3.49%; that for `Cc1ccc(NC(=O)NCCCl)cc1S(=O)(=O)N1CCOCC1`, 1.99%.
For the compound `COc1ccc(NC(=O)C2C3C=CC4(O3)C2C(=O)N(CCN2CCCCC2)C4C(=O)NC2CCCCC2)cc1` (stereo not shown), the “hERG current change (%, negative = inhibition) at 10uM” value was 9.9%.
In the case of `CC(=O)Nc1ccccc1NC(=O)c1ccc(C)cc1C` it was 23.7%; in that of `Cc1cc(C)n(CCc2nc(-c3cccs3)cs2)n1`, 3.48%; in that of `CCOC(=O)c1ccc(S(=O)(=O)NCCN(CC)CC)cc1.Cl`, 11.4%.
The result for `CC(=O)c1cc2c(C)cc(=O)oc2cc1O` reads 1.77%.
In the case of `Cc1ccc(OC(C)C(=O)N2CCCc3ccccc32)cc1` (stereo not shown) it was -16.3%; in that of `O=C(OCc1nc2ccsc2c(=O)[nH]1)c1ccc(Cl)s1`, -5.59%.
Regarding `COc1ccc(NC(=O)COC(=O)c2cc(Cl)ccc2O)cc1S(=O)(=O)N1CCCCC1`, the “hERG current change (%, negative = inhibition) at 10uM” value is recorded as 10.5%.
In the case of `CCOC(=O)c1ccc(CNC(=O)CSc2nnc(-c3ccncc3)o2)cc1`, the “hERG current change (%, negative = inhibition) at 10uM” value is listed as -1.31%.
In the case of `COc1c(O)c(=O)n2c3ccccc3c3ccnc1c32` it was 7.51%; in that of `C1CCc2nc3c(nc2C1)CCCC3`, -10.7%; in that of `CN(C)C(CNC(=O)c1ccccc1OCc1ccc(Cl)cc1)c1ccco1` (stereo not shown), -60.3%.
On to `CSCCC(=O)NC1CCCN(CCc2ccccc2)C1` (stereo not shown), for which the “hERG current change (%, negative = inhibition) at 10uM” value is -38.2%.
The result for `O=C(COC(=O)c1cccc(C(=O)OCC(=O)NCc2ccc(F)cc2)n1)NCc1ccc(F)cc1` reads -15.5%.
In the case of `CC(SC1=Nc2ccccc2C2CC=NN12)C(=O)NC1(C#N)CCCCC1` (stereo not shown) it was -19.8%.
As for `CCN(CC)c1ccc(NC(=S)NCC2CCCO2)cc1` (stereo not shown), the “hERG current change (%, negative = inhibition) at 10uM” value is listed as 7.83%.
The result for `CC(/C=C/c1ccccc1)=N\NC(=O)c1ccc2c(c1)OCCO2` reads 3.3%.
The result for `CC(NC(=O)c1cc(S(=O)(=O)N(C)C)ccc1Cl)c1ccc(-n2ccnc2)cc1` (stereo not shown) reads -76.8%; that for `Cc1ccccc1OCCN1CCC(Cc2ccccc2)CC1.O=C(O)C(=O)O`, -58.5%.
The result for `COc1ccc(CCNC(=O)C2CCCN(Cc3nc(-c4cccc(Cl)c4)oc3C)C2)cc1OC` (stereo not shown) reads -84.1%.
Regarding `O=C(Nc1ccc(OC(F)(F)F)cc1)N1CCN(c2ccnc3cc(Cl)ccc23)CC1`, the “hERG current change (%, negative = inhibition) at 10uM” value was -72.1%.
The result for `CCN(C(=O)CSc1nc2ccccc2c(=O)n1-c1cccc(C)c1)C1CCS(=O)(=O)C1` (stereo not shown) reads -14.9%; that for `COC(=O)[C@@]1(Cc2ccc(F)cc2)[C@H]2c3cc(C(=O)N(C)C)n(Cc4ccc(OC)c(OC)c4)c3C[C@H]2CN1C(=O)c1ccccc1`, -42.6%.
The result for `Cc1ccc(CN2CCN(C3CCCC3)C(CCO)C2)s1` (stereo not shown) reads -22.4%; that for `CCOc1c2ccc(C(=O)N[C@H](C)C3CCCCC3)cc2nn1CCOC`, -18.2%; that for `O=C(O)c1cccc(OS(=O)(=O)c2cc(Br)ccc2Br)c1`, -9.65%.
For the compound `CN1CCN(c2cc([N+](=O)[O-])ccc2Cl)CC1`, the “hERG current change (%, negative = inhibition) at 10uM” value is reported as -23.3%.
The result for `O=C(OCC(=O)N1CCOCC1)c1cccc(S(=O)(=O)N2CCCc3ccccc32)c1` reads -24.9%.
The result for `CC(C)(C)OC(=O)N1CCN(c2ccc([N+](=O)[O-])cc2)CC1` reads -73.3%.
